Structures are written as SMILES. The source made the active and inactive calls.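 The calls were made as follows: active = z-score of at least 1.8 in each of two replicates, scored against plate mean and spread of sample wells; inactive = the rest.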

A short description of the test: viability rescue of complex I mutant cybrids, primary screen, cell-based, galactose medium, ATP luminescence (AID 1645843).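 Also: positive z means more ATP and so rescue of galactose-driven cybrid death.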 Conditions: complex I mutant cybrid cells, 72 h, active compounds read high.
As for `CC(=O)Nc1cccc(-c2nn(CC(=O)Nc3cnn(C)n3)c3ccccc23)c1`, the z-score is -0.43 (inactive).

`Cc1cc(NC(=O)Cn2ncc3cc(-c4ccc(F)c(F)c4)ccc32)n(C)n1`: the z-score is 0.765 (inactive).

As for `O=C(O)CCC(=O)Nc1ccc(Br)cn1`, the z-score was 0.275 (inactive).

With `CC(C)SC1OC(CO)C(O)C(O)C1O` (stereo not given), the z-score is 0.635 (inactive).

As for `COC1C=CO[C@@]2(C)Oc3c(C)c(O)c4c(O)c(c(C=NN5CCN(C6CCCC6)CC5)c(O)c4c3C2=O)NC(=O)C(C)=CC=CC(C)C(O)C(C)C(O)C(C)C(OC(C)=O)C1C` (stereo not given in full), the z-score is 0.32 (inactive).

With `Cc1nsc(NC(=O)N[C@@H]2CCCC[C@H]2c2ccccc2)n1`, the z-score was 1.12 (inactive).

`O=C(c1ccnc(Cl)c1)N1CCc2[nH]nc(C3CCC3)c2C1`: the z-score is -0.4 (inactive).

For the compound `Cc1cc(C)nc(-c2cnn(CC(=O)Nc3cnn(C)n3)c2)n1`, the z-score was -0.525 (inactive).

On to `O=C(O)c1ccc(-c2ccccc2[N+](=O)[O-])o1`, for which the z-score is 0.32 (inactive).

Take `O=C(NCC(c1ccccc1)c1ccccc1)Nc1nncs1`: the z-score was 1.59 (inactive).

Turning to `O=C1NCC(=O)N2CCCC12` (stereo not given), the z-score was 0.315 (inactive).

Consider `CCc1nc(NC(=O)NCCc2nc(-c3ccc(C)cc3)no2)nn1C`, for which the z-score was 2.27 (active).

For `CC1(C)CC(=O)c2c(N)ncnc2C1`, the z-score was 0.725 (inactive).

As to `Cc1nsc(NC(=O)N2CCCCC2c2nc(C(C)C)no2)n1` (stereo not given), the z-score is -0.525 (inactive).

As for `O=C(Cn1nc(Cc2ccccc2)c2ccccc2c1=O)NCCc1ccco1`, the z-score is -0.33 (inactive).

For the compound `COc1ccccc1C(=O)N1CCC(n2cc(-c3ccccn3)nn2)CC1`, the z-score was -0.23 (inactive).

As for `NS(=O)(=O)c1ccc(F)cc1`, the z-score was 0.18 (inactive).

With `O=C(Nc1n[nH]c(-c2ccco2)n1)N1CCc2ccccc2C1`, the z-score is 0.1 (inactive).

Take `Cc1csc(CNC(=O)Cc2csc(-c3ccccc3)n2)n1`: the z-score was -0.44 (inactive).

With `O=C(NCc1ccccn1)c1ccc(Oc2ccccc2)cc1`, the z-score is 0.08 (inactive).

In the case of `COc1cccc2c(=O)n(Cc3ccc4ncccc4c3)cnc12`, the z-score is -0.28 (inactive).

In the case of `CCNC(=O)c1cccnc1N1CCN(c2ccc(Cl)cc2)CC1`, the z-score was 0.35 (inactive).

In the case of `CN=C(NC)NCc1ccccc1`, the z-score is 0.38 (inactive).

As for `Cc1nsc(NC(=O)NC2Cc3ccccc3C2)n1`, the z-score was 2.51 (active).

Consider `Cc1c(Br)c(=O)oc2c(Br)c(O)ccc12`, for which the z-score is -0.145 (inactive).

Take `CCc1noc(Cn2cnc3sc4c(c3c2=O)CCC(C)C4)n1` (stereo not given): the z-score is -0.515 (inactive).

Turning to `O=c1c2nccnc2ncn1Cc1ccc2nsnc2c1`, the z-score was -0.53 (inactive).

As to `O=c1ccn2c(n1)OC1C(O)C(CO)OC12` (stereo not given), the z-score is 0.87 (inactive).

In the case of `NCC1OC(OC2C(CO)OC(OC3C(O)C(N)CC(N)C3OC3OC(CO)C(O)C(O)C3N)C2O)C(N)C(O)C1O` (stereo not given), the z-score is 0.725 (inactive).

As for `CCn1ncc(NC(=O)Cn2nc(C)c(-c3ccc(-n4cccn4)cc3)c2C)n1`, the z-score was -0.54 (inactive).

With `O=S(=O)(Nc1cc(-c2cccs2)nn1-c1ccc(F)cc1)c1cccc(F)c1`, the z-score was -1.46 (inactive).

For the compound `CN1CCC(CN(C)Cc2ccc(-c3nc(-c4ccncc4)cc(=O)[nH]3)cc2)CC1`, the z-score is -0.495 (inactive).

As to `CSc1ccccc1C(=O)N1CCc2[nH]nc(COc3ccccc3)c2C1`, the z-score is 1.12 (inactive).

Turning to `c1ccc2c(c1)OCC(CNc1ncnc3nc[nH]c13)O2` (stereo not given), the z-score is -0.485 (inactive).

`O=C(Nc1c[nH]c2ccccc12)c1cccnc1`: the z-score was 1.14 (inactive).

For the compound `CCn1ncc2[nH]c(-c3cnn(C)c3-c3ccccc3)nc21`, the z-score is -0.49 (inactive).

As for `Cc1cc(-c2cnn(CC(=O)Nc3ccnn3Cc3ccccc3)c2)nc(N)n1`, the z-score was -0.58 (inactive).

On to `Cc1cccc(C)c1OCC(=O)O`, for which the z-score is 0.75 (inactive).

On to `Cc1cc(=O)oc2cc(OC3OC(CO)C(O)C(O)C3O)ccc12` (stereo not given), for which the z-score is 0.72 (inactive).

Take `O=C1CN(c2ncnc3nc[nH]c23)CCN1Cc1cccc(F)c1`: the z-score is -0.53 (inactive).

(Values after PubChem BioAssay.)
